Rows were chosen to be rich in hits. Some 2.3% of all compounds tested hit in one or more screens of this group.
M1 antag: human M1 muscarinic receptor antagonists, primary screen, CHO-K1 cells, Fluo-8 calcium fluorescence, 1536-well; CHO-K1 hM1, ACh EC80 antagonist; inhibition, % at 3 µM; 360,000 compounds, 1.3% hits; AID 588852, 2011;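 active means percent inhibition above its own plate's cutoff, namely the mean of that plate's compound wells plus 3 SD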;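 further: peak over basal fluorescence ratio during 140 s after agonist addition; 0% = ACh EC80 plus DMSO and 100% = DMSO alone without agonist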
Target sequence (P11229 whole entry, looked up): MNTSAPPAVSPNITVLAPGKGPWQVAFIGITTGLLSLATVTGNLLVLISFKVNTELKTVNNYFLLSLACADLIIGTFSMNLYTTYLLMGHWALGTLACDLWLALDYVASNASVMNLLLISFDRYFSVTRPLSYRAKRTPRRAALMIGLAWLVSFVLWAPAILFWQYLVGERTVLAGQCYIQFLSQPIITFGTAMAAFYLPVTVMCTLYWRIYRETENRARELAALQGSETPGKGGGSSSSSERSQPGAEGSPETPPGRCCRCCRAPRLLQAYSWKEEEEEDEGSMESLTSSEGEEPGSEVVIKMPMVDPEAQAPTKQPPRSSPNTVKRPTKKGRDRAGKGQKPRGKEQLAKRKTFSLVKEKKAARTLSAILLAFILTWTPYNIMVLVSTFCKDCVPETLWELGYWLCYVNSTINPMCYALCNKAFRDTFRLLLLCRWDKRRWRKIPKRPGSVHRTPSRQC
CHO-K1 Ca antag: nonselective inhibitor or artifact in parental CHO-K1 cells. ATP-induced calcium, Fluo-8 fluorescence. inhibition, % at 3 µM. 360,000 compounds, 0.6% hits;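 active means inhibition above a per-plate cutoff, the plate's mean sample inhibition plus 3 SD, cut at about 24% in these data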;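 further: 0% = DMSO plus EC80 ATP and 100% = DMSO alone without ATP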
M1 PAM: human M1 muscarinic receptor positive allosteric modulators, primary screen, CHO-K1 cells, Fluo-8 calcium fluorescence, 1536-well. Muscarinic acetylcholine receptor M1 (Homo sapiens), P11229. CHO-K1 hM1, ACh EC20; 0% = ACh EC20, 100% = maximal ACh. activation, % at 3 µM. 360,000 compounds, 0.088% hits. AID 588819, 2011; in the data active means activation above about 19%, passing the limit was not always enough
CHRM1 agonist: human M1 muscarinic receptor agonists, primary screen, Fluo-8 calcium fluorescence, CHO-K1 cells, HTS; Muscarinic acetylcholine receptor M1 (Homo sapiens), P11229; CHO-K1 hM1, agonist mode; 0% DMSO, 100% acetylcholine EC100; activation, % at 3 µM; 360,000 compounds, 0.33% hits;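 active means activation above the run's mean compound activation plus 3 SD, cut at about 16% in these data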;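 further: peak over basal fluorescence ratio within a 140 s kinetic read after compound addition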
CHO-K1 Ca ag: counter-screen for M1 agonists: effect in parental CHO-K1 cells; Fluo-8 calcium fluorescence; scaled to maximal ATP response, vehicle zero; activation, % at 3 µM; 360,000 compounds, 0.48% hits; AID 602248, 2012; in the data active means activation above about 15%;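 further: untransfected CHO-K1 host cells lacking M1 receptor as counterscreen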
M1 PAM parental: nonselective calcium activators in parental CHO-K1 cells, primary screen, counter-screen for M1 PAM project, cell-based, Fluo-8 calcium fluorescence, full deck, 1536-well | activation, % at 3 µM | 360,000 compounds, 0.02% hits | ATP EC20; 0% at ATP EC20, 100% at ATP max;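 active means activation above the run cutoff, the mean activation of all test compounds plus 3 SD, cut at about 40% in these data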;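 further: peak over basal fluorescence ratio in a 140 s read after ATP addition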
* marks the source's active call; other numbers are inactive results.

C[C@@H]1CN([C@H](C)CO)C(=O)CCCn2cc(nn2)CO[C@H]1CN(C)C(=O)C1CCCCC1 was read as M1 antag -10.3, CHO-K1 Ca antag 17.8, M1 PAM 9.5, CHRM1 agonist -5.6, CHO-K1 Ca ag 0.2 and M1 PAM parental 1.7.
For COc1ccc(-c2ncccc2OC(=O)C23CC4CC(CC(C4)C2)C3)cc1OC the results were M1 antag 1.1, CHO-K1 Ca antag -7.6, M1 PAM 2.9, CHRM1 agonist -3.6, CHO-K1 Ca ag 2.6 and M1 PAM parental 17.6.
O=C(NCCCN1CCOCC1)c1ccc(Sc2ccccc2Cl)c([N+](=O)[O-])c1 was read as M1 antag 31.4*, CHO-K1 Ca antag -10.4, M1 PAM -25.6, CHRM1 agonist -11.4, CHO-K1 Ca ag 2.6 and M1 PAM parental 25.1.
`CCN(CC)c1ccc(C2C(C(=O)OCCOC(C)C)=C(C)NC3=C2C(=O)CCC3)cc1` (centres undefined) gave M1 antag 90.1*, CHO-K1 Ca antag 19.5, M1 PAM -22.9, CHRM1 agonist -5.5, CHO-K1 Ca ag 0.1 and M1 PAM parental -8.2.
For COc1ccc(Nc2cc(NCCCO)c([N+](=O)[O-])c3nonc23)cc1 the results were M1 antag -3.9, CHO-K1 Ca antag -7.7, M1 PAM 2.1, CHRM1 agonist -4.1, CHO-K1 Ca ag -1.9 and M1 PAM parental 6.5.
`CN(CC1CCCN(CCc2ccc(Cl)cc2)C1)C(=O)c1ccc2nc[nH]c2c1` (centres undefined) gave M1 antag 48.4*, CHO-K1 Ca antag -1.3, M1 PAM -20.2, CHRM1 agonist -6.5, CHO-K1 Ca ag 0.5 and M1 PAM parental -3.0.
COc1ccc(CCNCC(C)c2ccccc2)cc1 (centres undefined) was read as M1 antag 35.5*, CHO-K1 Ca antag -5.2, M1 PAM -20.4, CHRM1 agonist -9.4, CHO-K1 Ca ag 1.4 and M1 PAM parental 5.2.
`COCCn1c(SCC(=O)NCC2CCCO2)nc2c([nH]c3ccccc32)c1=O` (centres undefined) gave M1 antag -8.6, CHO-K1 Ca antag -3.9, M1 PAM 3.9, CHRM1 agonist -2.6, CHO-K1 Ca ag 0.4 and M1 PAM parental 2.9.
For CC(C)(C)c1ccc(OCC(=O)Nc2ccncc2)cc1 the results were M1 antag 27.0, CHO-K1 Ca antag 15.9, M1 PAM -9.2, CHRM1 agonist 0.5, CHO-K1 Ca ag 9.9 and M1 PAM parental -15.7.
For CC1CCCN(C(=O)N2c3ccccc3Sc3ccccc32)C1 (centres undefined) the results were M1 antag 3.4, CHO-K1 Ca antag -3.2, M1 PAM -10.5, CHRM1 agonist -8.3, CHO-K1 Ca ag -0.1 and M1 PAM parental 4.4.
For Cc1ccc(-c2csc(=Nc3cccnc3)n2CCCN2CCCC2=O)cc1C the results were M1 antag 9.6, CHO-K1 Ca antag 3.2, M1 PAM -6.5, CHRM1 agonist -8.1, CHO-K1 Ca ag 1.3 and M1 PAM parental -1.6.
`COc1ccc(CNc2cc(NCCCO)c([N+](=O)[O-])c3nonc23)cc1` gave M1 antag -1.5, CHO-K1 Ca antag 24.9*, M1 PAM 1.3, CHRM1 agonist -9.9, CHO-K1 Ca ag -0.8 and M1 PAM parental -15.5.
Screening COc1ccc(S(N)(=O)=O)cc1C(=O)OCC(=O)N1c2ccccc2NC(=O)C1(C)C returned M1 antag -10.6, CHO-K1 Ca antag -5.3, M1 PAM 12.6, CHRM1 agonist 1.6, CHO-K1 Ca ag -0.1 and M1 PAM parental -6.3.
`COCCNC(=O)C1(C)CCCN(CCS(=O)(=O)c2ccc(C)cc2)C1` (centres undefined) gave M1 antag -12.1, CHO-K1 Ca antag -5.3, M1 PAM 4.7, CHRM1 agonist -3.2, CHO-K1 Ca ag 0.4 and M1 PAM parental 16.4.
For CC(OC(=O)CCN=C1NS(=O)(=O)c2ccccc21)C(=O)N(C)C1CCCCC1 (centres undefined) the results were M1 antag -16.6, CHO-K1 Ca antag -12.9, M1 PAM 9.0, CHRM1 agonist -2.3, CHO-K1 Ca ag 0.5 and M1 PAM parental 15.2.
O=C(CSc1ccccc1F)NC(=O)NC1CCCC1 was read as M1 antag -2.8, CHO-K1 Ca antag -0.2, M1 PAM -8.5, CHRM1 agonist -10.1, CHO-K1 Ca ag 0.7 and M1 PAM parental 9.7.
`CCOc1ccc(-c2c(C(=O)N/N=C/c3ccc(OC(C)C)cc3)nnn2-c2nonc2N)cc1` gave M1 antag 5.4, CHO-K1 Ca antag -1.6, M1 PAM 10.0, CHRM1 agonist 20.7*, CHO-K1 Ca ag 5.6 and M1 PAM parental 28.9.
O=C(Nc1cccnc1)c1ccc2nc(-c3ccccc3)c(-c3ccccc3)nc2c1 was read as M1 antag 19.4, CHO-K1 Ca antag 11.7, M1 PAM 1.8, CHRM1 agonist -2.9, CHO-K1 Ca ag 16.7* and M1 PAM parental -2.4.
For O=C(CCCn1c(SCc2ccccc2F)nc2ccccc2c1=O)NCC1CCCO1 (centres undefined) the results were M1 antag -1.0, CHO-K1 Ca antag -8.6, M1 PAM 5.8, CHRM1 agonist -6.6, CHO-K1 Ca ag 16.6* and M1 PAM parental 21.5.
FC(F)(F)c1cnc(N2CCN(C(=S)NCc3ccccc3)CC2)c(Cl)c1 was read as M1 antag 3.5, CHO-K1 Ca antag -10.3, M1 PAM -9.1, CHRM1 agonist -3.2, CHO-K1 Ca ag 3.4 and M1 PAM parental 7.7.
Screening COc1cc(/C=N/NC(=O)C2COc3ccccc3O2)ccc1O (centres undefined) returned M1 antag 8.0, CHO-K1 Ca antag 14.7, M1 PAM -7.9, CHRM1 agonist -2.2, CHO-K1 Ca ag 1.9 and M1 PAM parental -6.6.
CS(=O)(=O)N1CCCC(C(=O)Nc2cccc(F)c2)C1 (centres undefined) was read as M1 antag -35.0, CHO-K1 Ca antag -9.8, M1 PAM 32.0*, CHRM1 agonist 2.2, CHO-K1 Ca ag 0.3 and M1 PAM parental 17.1.
For O=C(CNC(=O)C1CCCCC1)Nc1cc(Cl)ccc1Cl the results were M1 antag 7.3, CHO-K1 Ca antag 24.8*, M1 PAM 3.1, CHRM1 agonist -0.9, CHO-K1 Ca ag -0.7 and M1 PAM parental -13.9.
N=C(N)SCc1ncccc1O was read as M1 antag -13.9, CHO-K1 Ca antag -18.5, M1 PAM 3.8, CHRM1 agonist 11.6, CHO-K1 Ca ag 0.3 and M1 PAM parental 20.3.
`COC(=O)c1cc(NC(=S)NCc2ccc(Cl)cc2)cc(C(=O)OC)c1` gave M1 antag 15.7, CHO-K1 Ca antag 24.4*, M1 PAM -4.5, CHRM1 agonist 15.4, CHO-K1 Ca ag 13.3 and M1 PAM parental -5.3.
For COCCNC(=S)N(CCCO)Cc1cc2cc3c(cc2[nH]c1=O)OCCO3 the results were M1 antag 16.4, CHO-K1 Ca antag 25.9*, M1 PAM -6.6, CHRM1 agonist -2.2, CHO-K1 Ca ag -0.4 and M1 PAM parental -19.9.

High-throughput results: PubChem BioAssay, The Scripps Research Institute Molecular Screening Center
